Where a name gives a salt, the structure may show the parent alone. Read-outs that look alike come from different tables or passages of the source.

Drawing on article PMC6792352, “Limited Chemical Structural Diversity Found to Modulate Thyroid Hormone Receptor in the Tox21 Chemical Library” (Environmental Health Perspectives, 2019), this text covers AC50 for 40 compounds.

The assay relates to thyroid hormone receptor (endogenous TRα and TRβ). Further details: species or system GH3-TRE-Luc (rat pituitary); GH3-TRE-Luc luciferase reporter, antagonist mode against 1 nM T3, loss of signal, qHTS. Particulars: read-out: Average AC50 (uM) GH3-TRE-Antag.
Setting [1] is: antagonist mode, 1 nM T3, no GH3 cytotoxicity hit.

As a reminder, the AC50 is the concentration giving half of the maximal activity seen. `Cn1c(-c2ccccc2)cc(-c2ccccc2)[n+]1C` [Difenzoquat metilsulfate]: the AC50 under setting [1] turned out to be 68.7 µM.
Same read-out and setting: the result for `COP(=S)(OC)Oc1ccc([N+](=O)[O-])cc1Cl` [Dicapthon] reads 79 µM.
Same read-out and setting: the result for `CCCCCCCCCCCCBr` [1-Bromododecane] reads 93.3 µM; that for `Clc1cccc(N2CCNCC2)c1` [1-(3-Chlorophenyl)piperazine], 20 µM; that for `Nc1ccc(N=Nc2ccc(-c3ccc(N=Nc4c(S(=O)(=O)O)cc5cc(S(=O)(=O)O)c(N=Nc6ccccc6)c(O)c5c4N)cc3)cc2)c(N)c1` [C.I. Direct Black 38], 14 µM.
The same measure, in the same setting: the result for `Brc1ccc(Oc2cc(Br)c(Br)cc2Br)c(Br)c1` [2,2',4,4',5-Pentabromodiphenyl ether] reads 39.4 µM.
With `CON(C)C(=O)Nc1ccc(Br)c(Cl)c1` [Chlorbromuron], the AC50 under setting [1] is 60.7 µM.
In the case of `O=C(O)Cc1ccccc1` [Phenylacetic acid], the AC50 under setting [1] is 18.1 µM.
Still for that read-out and setting: the result for `Oc1ccc(Cl)c(Cl)c1` [3,4-Dichlorophenol] reads 59.5 µM.
On to `C=C(Cl)CSC(=S)N(CC)CC` [Sulfallate], for which the half-maximal activity concentration (AC50) under setting [1] stood at 86.5 µM.
Consider `CN1C(=O)C(O)N=C(c2ccccc2)c2cc(Cl)ccc21` (stereo not shown) [Temazepam], for which, under “24 h, antagonist”, the AC50 is over 50 µM.
In the case of `CCC1COC(Cn2cncn2)(c2ccc(Cl)cc2Cl)O1` (stereo not shown) [Etaconazole], the AC50 under setting [1] came to 36.8 µM.
As to `CC[C@@H](O)C(C[C@@H](C)N(C)C)(c1ccccc1)c1ccccc1` [(+)-alpha-Methadol hydrochloride], the AC50 under setting [1] was determined as 55.7 µM.
Same read-out and setting: the result for `Clc1nc(Cl)nc(Cl)n1` [2,4,6-Trichloro-s-triazine] reads over 90 µM; that for `Clc1ccccc1-c1ccccc1Cl` [2,2'-Dichlorobiphenyl], over 100 µM; that for `O=C1C(=O)c2cccc3cccc1c23` [Acenaphthenequinone], 76.1 µM.
In the case of `O=C(O)C(F)(F)C(F)(F)C(F)(F)C(F)(F)C(F)(F)C(F)(F)C(F)(F)F` [Ammonium perfluorooctanoate], the AC50 under setting [1] came to 77.1 µM.
On the same count and under the same terms, as for `Nc1ccccc1C(=O)Oc1ccc2ccccc2c1` [Naphthalen-2-yl 2-aminobenzoate], the figure is 82.4 µM; as for `N#CSCc1ccccc1` [Benzyl thiocyanate], 56.4 µM; as for `C=CC(=O)OCCO` [2-Hydroxyethyl acrylate], 51.5 µM.
Consider `Cc1ncc2n1-c1ccc(Cl)cc1C(c1ccccc1F)=NC2` [Midazolam hydrochloride], for which the AC50 (24 h, antagonist) stood at 32.8 µM.
For the compound `Nc1ccc(-c2ccccc2)cc1` [4-Biphenylamine hydrochloride], the AC50 under setting [1] worked out at 76.8 µM.
Same read-out and setting: as for `c1ccc2c(c1)sc1ccccc12` [Dibenzothiophene], the figure is 33.4 µM; as for `CCOP(=S)(OCC)Oc1cnc2ccccc2n1` [Quinalphos], 55.1 µM.
For the compound `COc1ccc(N)cc1` [4-Methoxyaniline hydrochloride], under “antagonist mode, 1 nM T3, no GH3 cytotoxicity hit, 24 h”, the AC50 is 81.8 µM.
In the case of `COP(=S)(OC)Oc1ccc(Sc2ccc(OP(=S)(OC)OC)cc2)cc1` [Temephos], the AC50 under setting [1] is over 50 µM.
Same read-out and setting: the result for `CNC(=O)O/N=C(\SC)C(=O)N(C)C` [Oxamyl] reads over 90 µM; that for `CCOP(=S)(OCC)SCn1nnc2ccccc2c1=O` [Azinphos-ethyl], over 90 µM.
The same measure, in the same setting: the result for `Nc1ccc2c(c1)Cc1ccccc1-2` [2-Aminofluorene] reads 52 µM; that for `C[C@]12CC[C@H]3[C@@H](CCC4=CC(=O)CC[C@@]43C)[C@@H]1CC[C@H]2O` [Epitestosterone], 38.7 µM; that for `COc1ccc2[nH]cc(CCN(C(C)C)C(C)C)c2c1` [5-Methoxy-N,N-diisopropyltryptamine hydrochloride], 70.7 µM.
The same measure, in the same setting: as for `COc1cc(CC(C)N)cc2c1OCO2` (stereo not shown) [1-(7-Methoxy-1,3-benzodioxol-5-yl)propan-2-amine hydrochloride], the figure is 48.3 µM.
Regarding `C[C@]12CC[C@H]3[C@@H](CCC4=CC(=O)CC[C@@H]43)[C@@H]1CC[C@@H]2OC(=O)CCc1ccccc1` [Nandrolone phenpropionate], the AC50 (24 h, antagonist) came to 19.5 µM.
On to `COP(=S)(OC)Oc1ccc(S(=O)(=O)N(C)C)cc1` [Famphur], for which the AC50 under setting [1] was over 50 µM.
On the same count and under the same terms, as for `C[C@]12CC[C@H]3[C@@H](CCC4=CC(=O)CC[C@@]43C)[C@@H]1CC[C@@H]2OC(=O)CCc1ccccc1` [Testosterone 17-phenylpropionate], the figure is 30 µM; as for `CNP(=O)(OC)Oc1ccc(C(C)(C)C)cc1Cl` (stereo not shown) [Crufomate], 52.9 µM; as for `C[C@]12CCC(=O)C[C@@H]1CC[C@@H]1[C@@H]2CC[C@]2(C)[C@@H](O)CC[C@@H]12` [5alpha-Dihydrotestosterone], 27.8 µM.
For `CCC(N)Cc1c[nH]c2ccccc12` (stereo not shown) [Etryptamine acetate], the half-maximal activity concentration (AC50) under setting [1] stood at 43.6 µM.
The same measure, in the same setting: as for `CN(C)c1ccc(N=Nc2ccccc2)cc1` [4-(Dimethylamino)azobenzene], the figure is 80.1 µM; as for `COP(=S)(OC)Oc1cc(Cl)c(Br)cc1Cl` [Bromofos], 65.8 µM.
